The nature of experiment [1]: qHTS assay to test for compound auto fluorescence at 535 nm (green) in HEK293 cells (AID 720680). A general note: Quantitative high-throughput screening tests each substance at several concentrations.
The nature of experiment [2]: qHTS assay to test for compound auto fluorescence at 535 nm (green) in HEK293 cell free culture (AID 720682). The method, boiled down:
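Using fluorescein as calibrant, autofluorescence was quantified at 485/535 nm in cell-free DMEM containing 10% FBS after pintool addition of compound or vehicle.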

Experiment [3] is described as follows: qHTS assay to test for compound auto fluorescence at 590 nm (red) in HEK293 cell free culture (AID 720683). The method, boiled down: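 Red-channel autofluorescence of compounds in culture medium (DMEM, 10% FBS), no cells, measured at 540/590 nm. Rose Bengal sodium is the reference fluorophore for equivalence.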
The nature of experiment [4]: qHTS assay to test for compound auto fluorescence at 590 nm (red) in HepG2 cell free culture (AID 720684). An outline of the steps:
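No cells present: MEM + 10% FBS only. Compound pinned in, red label read (540/590 nm). Activity = fluorescence equivalent to Rose Bengal sodium.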

The nature of experiment [5]: qHTS assay to test for compound auto fluorescence at 460 nm (blue) in HepG2 cell free culture (AID 720685). An outline of the steps:
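Cell-free plates of MEM plus 10% FBS received 23 nL compound or DMSO vehicle; blue-channel (405/460 nm) intensity scored against triamterene as reference fluorophore.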

Experiment [6] is described as follows: qHTS assay to test for compound auto fluorescence at 535 nm (green) in HepG2 cell free culture (AID 720686).
Experiment [7] in a line: qHTS assay to test for compound auto fluorescence at 460 nm (blue) in HepG2 cells (AID 720687). The method, boiled down: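 Blue-channel autofluorescence (Ex/Em 405/460 nm, triamterene-equivalent) was measured after 1 hr compound exposure at 37 C, 5% CO2. Cells were HepG2, plated overnight at 37 C in MEM plus 10% FBS.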
In experiment [8] the target is Glucocorticoid receptor (Homo sapiens) (UniProt P04150). In words: qHTS assay to identify small molecule agonists of the glucocorticoid receptor (GR) signaling pathway (AID 720691; active = well fitted activation curve with a large enough effect in the signal ratio in the repeat runs, not every such curve was filed as active; the % refers to the signal ratio). The note with it: GR-bla HeLa, beta-lactamase reporter ratio, 18 h; activation: at 62.4 µM (top of the series). The method, boiled down: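 Compounds in DMSO, alongside positive controls, were added to GR-bla HeLa reporter cells and incubated 18 h at 37 C; GRE-driven beta-lactamase was detected by fluorescence after 2 h with FRET substrate at room temperature.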

Experiment [9] can be described thus: qHTS assay to identify small molecule antagonists of the glucocorticoid receptor (GR) signaling pathway - cell viability counter screen (AID 720693). Note: nearly all actives have a fitted effect of over 55% in size.
Experiment [10] is described as follows: qHTS assay for identifying genotoxic compounds that show differential cytotoxicity against isogenic chicken DT40 cell lines with known DNA damage response pathways - wild type cell line (AID 743012). Note: nearly all actives have a fitted effect of over 60% in size. Note: potency is the fitted concentration of half-maximal effect. An outline of the steps: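 Viability of DNA repair-proficient chicken DT40 cells was assessed by CellTiter-Glo luminescence following 40 h compound exposure at 37 C/5% CO2.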

A short description of experiment [11]: qHTS assay for identifying genotoxic compounds that show differential cytotoxicity against isogenic chicken DT40 cell lines with known DNA damage response pathways - Rev3 mutant cell line (AID 743014). Note: nearly all actives have a fitted effect of over 55% in size. Note: potency is the fitted concentration of half-maximal effect.
Experiment [12] is described as follows: qHTS assay for identifying genotoxic compounds that show differential cytotoxicity against isogenic chicken DT40 cell lines with known DNA damage response pathways - Rad54/Ku70 mutant cell line (AID 743015). Note: nearly all actives have a fitted effect of over 60% in size. Note: potency is the fitted concentration of half-maximal effect.
Experiment [13] is described as follows: qHTS assay to identify small molecule antagonists of the androgen receptor (AR) signaling pathway - cell viability counter screen (AID 743033; note: nearly all actives have a fitted effect of over 45% in size).
A short description of experiment [14]: qHTS assay to identify small molecule antagonists of the androgen receptor (AR) signaling pathway using the MDA cell line - cell viability counter screen (AID 743041; note: nearly all actives have a fitted effect of over 45% in size). An outline of the steps: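 Using the breast carcinoma line MDA-kb2 AR-luc, test chemicals were co-incubated with R1881 for 16 h; CellTiter-Fluor reagent, added at 15.5 h, provided a fluorescence measure of live cells.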

The target in experiment [15] is Glucocorticoid receptor (Homo sapiens) (UniProt P04150). In words: qHTS assay to identify small molecule antagonists of the glucocorticoid receptor (GR) signaling pathway (AID 720692; active = well fitted inhibition curve with a large enough effect in the signal ratio in the repeat runs, not every such curve was filed as active; the % refers to the signal ratio). An outline of the steps:
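In a 1536-well cell format, compounds were added 4 h after seeding GR-bla HeLa cells, together with dexamethasone at 5 nM final; reporter activity was measured by FRET-substrate fluorescence following 18 h at 37 C.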

Inconclusive results are not listed. The source made the active and inactive calls. Unless noted, calls come from the whole dose curve; as a rule, active = well fitted curve in the direction sought with a large enough effect in the repeat runs; inconclusive = weak or mixed curves; inactive = no such curve, though single readings can be large; an effect the other way counts as inactive or inconclusive. Positions of bridges follow the written chain, without caps; N, C: chain ends. Non-standard residues stand in square brackets, D forms with d. Residues, ends and D or L forms follow the SMILES beside them. *: point of attachment. X2 = CC[C@H](C)CCCCC(=O)*; Dab = NCC[C@H](N)C(=O)O

Chain of Glucocorticoid receptor (Homo sapiens) (P04150 whole entry, looked up): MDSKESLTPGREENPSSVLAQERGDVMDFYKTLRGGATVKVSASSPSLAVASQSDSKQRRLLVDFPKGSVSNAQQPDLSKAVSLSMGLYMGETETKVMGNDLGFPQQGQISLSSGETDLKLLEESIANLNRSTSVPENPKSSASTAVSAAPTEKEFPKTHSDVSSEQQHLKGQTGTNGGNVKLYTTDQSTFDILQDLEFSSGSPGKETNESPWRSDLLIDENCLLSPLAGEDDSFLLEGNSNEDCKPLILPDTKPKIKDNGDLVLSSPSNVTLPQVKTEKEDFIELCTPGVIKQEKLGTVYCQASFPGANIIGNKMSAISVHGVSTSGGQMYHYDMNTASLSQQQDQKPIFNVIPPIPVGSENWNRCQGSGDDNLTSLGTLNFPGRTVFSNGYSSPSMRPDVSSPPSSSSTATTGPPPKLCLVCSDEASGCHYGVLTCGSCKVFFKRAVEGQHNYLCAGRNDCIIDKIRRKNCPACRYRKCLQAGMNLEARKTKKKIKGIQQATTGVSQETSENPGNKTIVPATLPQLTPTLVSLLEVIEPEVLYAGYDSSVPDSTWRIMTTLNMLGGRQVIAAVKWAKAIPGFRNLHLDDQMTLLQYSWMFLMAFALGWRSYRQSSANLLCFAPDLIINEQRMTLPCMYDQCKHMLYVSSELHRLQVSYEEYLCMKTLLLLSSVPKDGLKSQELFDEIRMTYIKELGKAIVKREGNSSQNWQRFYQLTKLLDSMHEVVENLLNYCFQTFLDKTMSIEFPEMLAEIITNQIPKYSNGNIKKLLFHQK

On to `O=C(O)c1cc(O)c2c(c1)[O][Bi][O]2`, for which the Potency result in experiment [1], in experiment [2], in experiment [3], in experiment [4], in experiment [6] and in experiment [8] was “inactive” in each case. The Potency entry in experiment [9], in experiment [10], in experiment [11], in experiment [12], in experiment [13] and in experiment [14] was “inactive” in each case. The outcome in [5] and in [7] was inactive.
For the molecule `CCCCC/C=C\C/C=C\C/C=C\CCCCC(=O)O`, the Potency result in [1], in [2], in [3], in [4], in experiment [6] and in experiment [9] was “inactive” throughout. The Potency result in experiment [10], in [11], in [12], in experiment [13] and in experiment [14] was “inactive” each time. The outcome in experiment [7] was inactive.
As to `C=C[C@]1(C)C[C@@H](OC(=O)CSCCN(CC)CC)[C@]2(C)[C@H](C)CC[C@]3(CCC(=O)[C@H]32)[C@@H](C)[C@@H]1O`, the Potency result in experiment [1], in experiment [2], in experiment [3], in experiment [4], in experiment [6] and in experiment [15] was “inactive” throughout. Also, the Potency entry in [9], in experiment [13] and in [14] was “inactive” throughout. Moreover, the molecule was classed as inactive in experiment [5] and in experiment [7]. The Potency in experiment [10] was 5.31 µM (active); in [11] it was 5.96 µM (active); in experiment [12], 6.68 µM (active).
Regarding `C[C@@](Cc1ccc(O)c(O)c1)(NN)C(=O)O`, the Potency entry in experiment [1], in [2], in [3], in [4], in [6] and in experiment [8] was “inactive” each time. Further, the Potency entry in [15], in experiment [9], in experiment [13] and in experiment [14] was “inactive” throughout. In addition, the outcome in [5] and in [7] was inactive. Besides, the Potency in experiment [11] is 29.8 µM (active).
Consider `COC(=O)[C@H]1[C@H]2C[C@@H]3c4[nH]c5cc(OC)ccc5c4CCN3C[C@H]2C[C@H](OC)[C@@H]1OC`, for which the Potency entry in experiment [1], in experiment [2], in experiment [3], in [4], in experiment [6] and in experiment [8] was “inactive” each time. Besides, the Potency result in experiment [15], in experiment [9], in experiment [10], in [12] and in experiment [13] was “inactive” throughout.
Consider `Cc1cc(C(=O)NNCc2ccccc2)no1`, for which the Potency entry in experiment [1], in [2], in experiment [3], in [4], in experiment [6] and in [8] was “inactive” each time. Also, the Potency result in experiment [9], in experiment [10], in experiment [11], in experiment [12], in experiment [13] and in [14] was “inactive” each time. Moreover, the outcome in experiment [5] and in experiment [7] was inactive.
As for `Cn1c(=O)c2c(ncn2CCOC(=O)C(C)(C)Oc2ccc(Cl)cc2)n(C)c1=O`, the Potency result in experiment [1], in experiment [2], in experiment [3], in experiment [4], in [8] and in experiment [15] was “inactive” in each case. Besides, the Potency entry in experiment [9], in [11], in experiment [13] and in experiment [14] was “inactive” each time. Moreover, in [7], the result was inactive.
As for `CC[C@H](C)CCCCC(=O)N[C@@H](CCN)C(=O)N[C@H](C(=O)N[C@@H](CCN)C(=O)N[C@H]1CCNC(=O)[C@@H]([C@H](C)O)NC(=O)[C@H](CCN)NC(=O)[C@H](CCN)NC(=O)[C@H](CC(C)C)NC(=O)[C@@H](CC(C)C)NC(=O)[C@H](CCN)NC1=O)[C@@H](C)O` (X2-[Dab]T[Dab][Dab][Dab][dL]L[Dab][Dab][dT]; lactam 4-C), the Potency result in experiment [1], in [2], in [3], in experiment [4], in [8] and in experiment [15] was “inactive” in each case. In addition, the Potency entry in experiment [9], in experiment [10] and in experiment [14] was “inactive” in each case. The result in experiment [5] and in experiment [7] was inactive.

Values taken from PubChem BioAssay (Tox21).
